Assays:
Assay in all cases: DAPPL (digital affinity profiling via proximity ligation, sequencing); 10 mM Tris-HCl pH 7.5, 50 mM NaCl, 1 mM DTT, 4% glycerol, room temperature, 30 min; GST-TFs on glutathione beads, 16-mer random dsDNA library, 0.1% formaldehyde crosslink after washing; high values mean tight binding
Conditions in all cases: protein: recombinant; tags: N-terminal GST; dsDNA, one strand shown
ERF = target: T1, ERF (Homo sapiens, UniProt P50548 1-548)
T1 sequence: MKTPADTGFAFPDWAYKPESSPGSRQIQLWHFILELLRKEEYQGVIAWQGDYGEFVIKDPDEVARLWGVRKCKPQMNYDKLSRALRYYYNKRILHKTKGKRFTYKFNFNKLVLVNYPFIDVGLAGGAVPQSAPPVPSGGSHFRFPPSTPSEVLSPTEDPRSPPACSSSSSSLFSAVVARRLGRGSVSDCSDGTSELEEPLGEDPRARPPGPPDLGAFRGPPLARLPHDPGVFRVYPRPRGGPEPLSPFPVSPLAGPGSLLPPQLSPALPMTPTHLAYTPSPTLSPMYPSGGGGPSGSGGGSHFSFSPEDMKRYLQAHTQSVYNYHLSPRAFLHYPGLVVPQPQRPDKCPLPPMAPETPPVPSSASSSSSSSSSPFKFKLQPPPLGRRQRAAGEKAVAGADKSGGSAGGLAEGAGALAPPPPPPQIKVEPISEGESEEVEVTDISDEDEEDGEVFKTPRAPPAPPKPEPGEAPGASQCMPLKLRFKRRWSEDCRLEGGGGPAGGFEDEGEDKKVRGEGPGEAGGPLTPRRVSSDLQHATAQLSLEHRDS
Procedure, shortened: (§1)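 A tag-only sample was pooled with DNA-barcoded human transcription factors that had been expressed in yeast as GST fusions and captured on glutathione beads. The pools were incubated for 30 min at room temperature with 200 nmole of a random double-stranded 16-mer DNA library in Tris/NaCl/DTT/glycerol buffer, then washed, crosslinked with 0.1% formaldehyde, proximity-ligated (BsaI/T4 ligase, 1 h, 37 °C), PCR-amplified and sequenced on an Illumina NextSeq500. Binding signal is each hexamer's read frequency for a factor divided by its frequency for the tag-only sample.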

ETV3L = target: T2, ETV3L (Homo sapiens, UniProt Q6ZN32 1-361)
T2 sequence: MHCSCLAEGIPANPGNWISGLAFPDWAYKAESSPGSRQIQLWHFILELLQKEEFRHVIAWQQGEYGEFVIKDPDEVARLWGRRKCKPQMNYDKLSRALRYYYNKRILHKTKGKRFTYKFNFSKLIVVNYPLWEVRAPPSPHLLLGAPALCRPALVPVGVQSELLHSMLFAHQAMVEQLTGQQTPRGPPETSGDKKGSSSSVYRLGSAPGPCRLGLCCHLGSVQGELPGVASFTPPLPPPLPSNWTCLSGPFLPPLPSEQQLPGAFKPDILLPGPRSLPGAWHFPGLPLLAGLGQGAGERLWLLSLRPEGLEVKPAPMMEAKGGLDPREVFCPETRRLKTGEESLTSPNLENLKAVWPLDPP
Procedure, shortened: as §1

ETS2 = target: T3, ETS2 (Homo sapiens, UniProt P15036 1-469)
T3 sequence: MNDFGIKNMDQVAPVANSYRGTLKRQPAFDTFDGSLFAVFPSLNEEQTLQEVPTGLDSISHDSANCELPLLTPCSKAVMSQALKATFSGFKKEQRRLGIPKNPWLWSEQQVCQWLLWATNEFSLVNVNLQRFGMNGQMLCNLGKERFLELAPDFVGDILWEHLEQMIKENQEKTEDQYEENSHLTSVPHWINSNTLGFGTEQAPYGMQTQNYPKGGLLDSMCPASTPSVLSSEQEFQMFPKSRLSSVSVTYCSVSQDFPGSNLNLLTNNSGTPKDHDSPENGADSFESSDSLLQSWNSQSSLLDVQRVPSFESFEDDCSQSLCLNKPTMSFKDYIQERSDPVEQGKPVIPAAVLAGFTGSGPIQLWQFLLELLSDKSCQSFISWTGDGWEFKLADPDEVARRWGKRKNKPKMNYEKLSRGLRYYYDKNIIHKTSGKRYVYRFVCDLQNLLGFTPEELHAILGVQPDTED
Procedure, shortened: as §1

SPDEF = target: T4, SPDEF (Homo sapiens, UniProt O95238 1-335)
T4 sequence: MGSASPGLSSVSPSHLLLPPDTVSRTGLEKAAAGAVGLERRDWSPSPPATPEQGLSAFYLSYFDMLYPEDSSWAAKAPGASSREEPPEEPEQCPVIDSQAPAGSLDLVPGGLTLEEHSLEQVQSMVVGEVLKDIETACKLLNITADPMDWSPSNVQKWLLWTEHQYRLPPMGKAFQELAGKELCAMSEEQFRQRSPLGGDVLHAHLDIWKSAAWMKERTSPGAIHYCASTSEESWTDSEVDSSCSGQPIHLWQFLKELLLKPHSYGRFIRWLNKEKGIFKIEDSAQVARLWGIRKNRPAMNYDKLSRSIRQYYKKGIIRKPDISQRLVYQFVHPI
Procedure, shortened: as §1

ETV7 = target: T5, ETV7 (Homo sapiens, UniProt Q9Y603 1-341)
T5 sequence: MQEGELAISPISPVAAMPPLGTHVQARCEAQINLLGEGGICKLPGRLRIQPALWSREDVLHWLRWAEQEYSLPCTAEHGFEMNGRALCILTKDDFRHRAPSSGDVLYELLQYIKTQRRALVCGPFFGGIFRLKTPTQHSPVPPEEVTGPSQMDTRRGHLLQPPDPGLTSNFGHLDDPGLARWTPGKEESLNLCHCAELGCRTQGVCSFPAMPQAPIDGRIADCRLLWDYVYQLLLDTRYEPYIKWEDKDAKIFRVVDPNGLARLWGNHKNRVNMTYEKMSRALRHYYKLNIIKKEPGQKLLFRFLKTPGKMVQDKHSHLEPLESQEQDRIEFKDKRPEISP
Procedure, shortened: as §1

ELF5 = target: T6, ELF5 (Homo sapiens, UniProt Q9UKW6-2 1-255)
T6 sequence: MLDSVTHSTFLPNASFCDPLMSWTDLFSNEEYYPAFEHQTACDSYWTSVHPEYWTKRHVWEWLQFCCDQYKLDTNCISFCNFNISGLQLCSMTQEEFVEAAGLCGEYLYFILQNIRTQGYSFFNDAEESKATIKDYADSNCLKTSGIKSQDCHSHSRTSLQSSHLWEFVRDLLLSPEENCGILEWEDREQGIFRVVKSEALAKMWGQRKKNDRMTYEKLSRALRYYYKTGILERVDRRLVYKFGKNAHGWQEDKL
Procedure, shortened: as §1

ETV3 = target: T7, ETV3 (Homo sapiens, UniProt P41162-2 1-143)
T7 sequence: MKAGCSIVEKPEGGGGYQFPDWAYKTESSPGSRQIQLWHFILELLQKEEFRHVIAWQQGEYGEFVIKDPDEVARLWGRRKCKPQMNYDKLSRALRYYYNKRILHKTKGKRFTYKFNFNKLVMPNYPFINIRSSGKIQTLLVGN
Procedure, shortened: as §1

ETV6 = ETV6 (Homo sapiens, UniProt P41212 1-452)
Sequence of ETV6 (P41212 whole entry): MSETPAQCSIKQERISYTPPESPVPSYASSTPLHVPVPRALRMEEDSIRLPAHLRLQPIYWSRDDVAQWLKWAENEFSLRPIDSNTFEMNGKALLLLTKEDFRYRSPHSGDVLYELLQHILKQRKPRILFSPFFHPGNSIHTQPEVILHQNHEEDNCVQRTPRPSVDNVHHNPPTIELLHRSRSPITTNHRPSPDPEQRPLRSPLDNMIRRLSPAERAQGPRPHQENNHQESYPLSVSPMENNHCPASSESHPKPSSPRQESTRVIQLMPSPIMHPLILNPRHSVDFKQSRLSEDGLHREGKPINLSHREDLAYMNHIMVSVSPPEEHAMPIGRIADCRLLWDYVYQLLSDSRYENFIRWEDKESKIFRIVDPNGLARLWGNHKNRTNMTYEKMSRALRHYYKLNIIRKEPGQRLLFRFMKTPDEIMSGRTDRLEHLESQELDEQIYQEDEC
Procedure, shortened: as §1

Row | Sequence | binding signal (ERF) | binding signal (ETV3L) | binding signal (ETS2) | binding signal (SPDEF) | binding signal (ETV7) | binding signal (ELF5) | binding signal (ETV3) | binding signal (ETV6)
1 | CACTGT | 1.16 fold enrichment (6-mer frequency, TF over GST control) | 1.09 fold enrichment (6-mer frequency, TF over GST control) | 1.13 fold enrichment (6-mer frequency, TF over GST control) | 1.11 fold enrichment (6-mer frequency, TF over GST control) | 1.13 fold enrichment (6-mer frequency, TF over GST control) | 1.12 fold enrichment (6-mer frequency, TF over GST control) | 1.12 fold enrichment (6-mer frequency, TF over GST control) | 1.05 fold enrichment (6-mer frequency, TF over GST control)
2 | AAAGAT | 1.24 fold enrichment (6-mer frequency, TF over GST control) | 1.17 fold enrichment (6-mer frequency, TF over GST control) | 1.16 fold enrichment (6-mer frequency, TF over GST control) | 1.23 fold enrichment (6-mer frequency, TF over GST control) | 1.12 fold enrichment (6-mer frequency, TF over GST control) | 1.15 fold enrichment (6-mer frequency, TF over GST control) | 1.28 fold enrichment (6-mer frequency, TF over GST control) | 1.17 fold enrichment (6-mer frequency, TF over GST control)
3 | ATTGGG | 1.31 fold enrichment (6-mer frequency, TF over GST control) | 1.15 fold enrichment (6-mer frequency, TF over GST control) | 1.12 fold enrichment (6-mer frequency, TF over GST control) | 1.19 fold enrichment (6-mer frequency, TF over GST control) | 1.11 fold enrichment (6-mer frequency, TF over GST control) | 1.11 fold enrichment (6-mer frequency, TF over GST control) | 1.15 fold enrichment (6-mer frequency, TF over GST control) | 1.16 fold enrichment (6-mer frequency, TF over GST control)
4 | ATACGT | 1.11 fold enrichment (6-mer frequency, TF over GST control) | 1.18 fold enrichment (6-mer frequency, TF over GST control) | 1.19 fold enrichment (6-mer frequency, TF over GST control) | 1.23 fold enrichment (6-mer frequency, TF over GST control) | 1.1 fold enrichment (6-mer frequency, TF over GST control) | 1.14 fold enrichment (6-mer frequency, TF over GST control) | 1.14 fold enrichment (6-mer frequency, TF over GST control) | 1.14 fold enrichment (6-mer frequency, TF over GST control)
5 | GATTTC | 1.57 fold enrichment (6-mer frequency, TF over GST control) | 1.73 fold enrichment (6-mer frequency, TF over GST control) | 1.79 fold enrichment (6-mer frequency, TF over GST control) | 1.66 fold enrichment (6-mer frequency, TF over GST control) | 1.56 fold enrichment (6-mer frequency, TF over GST control) | 2.07 fold enrichment (6-mer frequency, TF over GST control) | 1.71 fold enrichment (6-mer frequency, TF over GST control) | 1.8 fold enrichment (6-mer frequency, TF over GST control)
6 | TAGATC | 1.18 fold enrichment (6-mer frequency, TF over GST control) | 1.13 fold enrichment (6-mer frequency, TF over GST control) | 1.13 fold enrichment (6-mer frequency, TF over GST control) | 1.43 fold enrichment (6-mer frequency, TF over GST control) | 1.06 fold enrichment (6-mer frequency, TF over GST control) | 1.02 fold enrichment (6-mer frequency, TF over GST control) | 1.09 fold enrichment (6-mer frequency, TF over GST control) | 1.02 fold enrichment (6-mer frequency, TF over GST control)
7 | CTGCGT | 1.13 fold enrichment (6-mer frequency, TF over GST control) | 1.16 fold enrichment (6-mer frequency, TF over GST control) | 1.15 fold enrichment (6-mer frequency, TF over GST control) | 1.2 fold enrichment (6-mer frequency, TF over GST control) | 1.23 fold enrichment (6-mer frequency, TF over GST control) | 1.11 fold enrichment (6-mer frequency, TF over GST control) | 1.13 fold enrichment (6-mer frequency, TF over GST control) | 1.02 fold enrichment (6-mer frequency, TF over GST control)
8 | TACAAT | 1.31 fold enrichment (6-mer frequency, TF over GST control) | 1.25 fold enrichment (6-mer frequency, TF over GST control) | 1.34 fold enrichment (6-mer frequency, TF over GST control) | 1.28 fold enrichment (6-mer frequency, TF over GST control) | 1.24 fold enrichment (6-mer frequency, TF over GST control) | 1.24 fold enrichment (6-mer frequency, TF over GST control) | 1.28 fold enrichment (6-mer frequency, TF over GST control) | 1.26 fold enrichment (6-mer frequency, TF over GST control)
9 | CACCAC | 1.14 fold enrichment (6-mer frequency, TF over GST control) | 1.19 fold enrichment (6-mer frequency, TF over GST control) | 1.15 fold enrichment (6-mer frequency, TF over GST control) | 1.16 fold enrichment (6-mer frequency, TF over GST control) | 1.04 fold enrichment (6-mer frequency, TF over GST control) | 1.11 fold enrichment (6-mer frequency, TF over GST control) | 1.11 fold enrichment (6-mer frequency, TF over GST control) | 1.14 fold enrichment (6-mer frequency, TF over GST control)
10 | CCCTTG | 1.24 fold enrichment (6-mer frequency, TF over GST control) | 1.08 fold enrichment (6-mer frequency, TF over GST control) | 1.16 fold enrichment (6-mer frequency, TF over GST control) | 1.28 fold enrichment (6-mer frequency, TF over GST control) | 1.18 fold enrichment (6-mer frequency, TF over GST control) | 1.1 fold enrichment (6-mer frequency, TF over GST control) | 1.13 fold enrichment (6-mer frequency, TF over GST control) | 1.17 fold enrichment (6-mer frequency, TF over GST control)
11 | GTTCCG | 1.74 fold enrichment (6-mer frequency, TF over GST control) | 1.93 fold enrichment (6-mer frequency, TF over GST control) | 1.98 fold enrichment (6-mer frequency, TF over GST control) | 2.25 fold enrichment (6-mer frequency, TF over GST control) | 1.67 fold enrichment (6-mer frequency, TF over GST control) | 2.5 fold enrichment (6-mer frequency, TF over GST control) | 2.17 fold enrichment (6-mer frequency, TF over GST control) | 1.9 fold enrichment (6-mer frequency, TF over GST control)
12 | CAGCTT | 1.28 fold enrichment (6-mer frequency, TF over GST control) | 1.2 fold enrichment (6-mer frequency, TF over GST control) | 1.21 fold enrichment (6-mer frequency, TF over GST control) | 1.24 fold enrichment (6-mer frequency, TF over GST control) | 1.15 fold enrichment (6-mer frequency, TF over GST control) | 1.11 fold enrichment (6-mer frequency, TF over GST control) | 1.21 fold enrichment (6-mer frequency, TF over GST control) | 1.11 fold enrichment (6-mer frequency, TF over GST control)
13 | TGCTAC | 1.39 fold enrichment (6-mer frequency, TF over GST control) | 1.3 fold enrichment (6-mer frequency, TF over GST control) | 1.23 fold enrichment (6-mer frequency, TF over GST control) | 1.26 fold enrichment (6-mer frequency, TF over GST control) | 1.23 fold enrichment (6-mer frequency, TF over GST control) | 1.17 fold enrichment (6-mer frequency, TF over GST control) | 1.23 fold enrichment (6-mer frequency, TF over GST control) | 1.16 fold enrichment (6-mer frequency, TF over GST control)
14 | CGTCCC | 1.35 fold enrichment (6-mer frequency, TF over GST control) | 1.3 fold enrichment (6-mer frequency, TF over GST control) | 1.38 fold enrichment (6-mer frequency, TF over GST control) | 1.35 fold enrichment (6-mer frequency, TF over GST control) | 1.22 fold enrichment (6-mer frequency, TF over GST control) | 1.31 fold enrichment (6-mer frequency, TF over GST control) | 1.41 fold enrichment (6-mer frequency, TF over GST control) | 1.32 fold enrichment (6-mer frequency, TF over GST control)
15 | ATTAAG | 1.16 fold enrichment (6-mer frequency, TF over GST control) | 1.09 fold enrichment (6-mer frequency, TF over GST control) | 1.01 fold enrichment (6-mer frequency, TF over GST control) | 1.13 fold enrichment (6-mer frequency, TF over GST control) | 1.12 fold enrichment (6-mer frequency, TF over GST control) | 1.02 fold enrichment (6-mer frequency, TF over GST control) | 1.04 fold enrichment (6-mer frequency, TF over GST control) | 1.11 fold enrichment (6-mer frequency, TF over GST control)
